# Source: PubChem BioAssay
# The list shows a part of the results. The source made the active and inactive calls.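 Rule for the calls, unless noted: active = mean inhibition above about 50% in the one-dose retest (limit read from the data); inactive = the rest.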
# How the values were obtained:
# [1] = PMA/ionomycin-induced NF-kB reporter inhibitors, Jurkat retest, confirmation, T-cell NF-kB inhibitor project, cell-based, luminescence, single concentration (AID 435020;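 active = inhibition reaching about 45% at 4 µM in either replicate, limit read from the data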;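 note: plate controls were PMA/ionomycin stimulated DMSO wells for no effect and unstimulated DMSO wells for full effect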); conditions: Jurkat NF-kB luciferase, 16 h, at 4 µM, stronger effect = higher value
# [2] = target: Sentrin-specific protease 8 (Homo sapiens) (UniProt Q96LD8); assay: SENP8 protease inhibitors, retest, confirmation, biochemical, luminescence, single concentration (AID 488912;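 active = mean inhibition across replicates above about 50%, limit read from the data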); conditions: Recombinant SENP8, Z-RLRGG-aminoluciferin luminescence, 60 min; at 12.5 µM; stronger effect = higher value
# [3] = target: Sentrin-specific protease 6 (Homo sapiens) (UniProt Q9GZR1); assay: SENP6 protease inhibitors, confirmation, biochemical, luminescence, single concentration (AID 488915); conditions: recombinant SENP6, Z-RLRGG-aminoluciferin luminescence; at 12.5 µM; stronger effect = higher value
# [4] = target: Sentrin-specific protease 7 (Homo sapiens) (UniProt Q9BQF6); assay: SENP7 protease inhibitors, retest, confirmation, biochemical, luminescence, single concentration (AID 488917); conditions: recombinant SENP7, Z-RLRGG-aminoluciferin luminescence, 40 min; at 12.5 µM; stronger effect = higher value
# Caspase-3 (Homo sapiens) = Caspase-3 (Homo sapiens) (UniProt P42574); assay: caspase-3 protease inhibitors, confirmation, selectivity assay for SENP inhibitor project, biochemical, single concentration (AID 488918;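 active = mean inhibition above about 50%, limit read from the data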;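 note: plate controls were enzyme with DMSO for no effect and wells without caspase-3 for full effect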); conditions: purified caspase-3, Z-DEVD-aminoluciferin luminescence, 60 min; at 12.5 µM; stronger effect = higher value
# [5] = luciferase luminescence interference by compounds, confirmation, artefact control for SENP inhibitor project, biochemical, single concentration, SENP8 reaction pre-completed (AID 488919;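 active = mean inhibition above about 50% when retested at one dose, limit read from the data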;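 note: plate controls were DMSO wells with completed reaction for no effect and substrate without enzyme for full effect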); conditions: Pre-incubated SENP8/Z-RLRGG-aminoluciferin, at 12.5 µM, stronger effect = higher value
# [6] = activators of apoptotic CHOP UPR arm, confirmation, cell-based, CHO-CHOP luciferase reporter, single concentration (AID 463112; in the data active = activation above about 33%;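 note: 0% = DMSO wells and 100% = tunicamycin 10 µg/mL wells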); conditions: CHO-CHOP cells, CHOP-luciferase reporter luminescence; at 10 µM; stronger effect = higher value; percent of tunicamycin response, DMSO as zero
# [7] = inhibition of Brca1/Bard1 split-luciferase complementation, confirmation, counter-screen for Mdm2/MdmX interaction inhibitor project, luminescence, single concentration (AID 504668; call rule not given here); conditions: Brca1/Bard1 bimolecular luciferase complementation counterscreen, at 8 µM, stronger effect = higher value
# [8] = Peg3 promoter reporter inhibitors, retest, confirmation, cell-based, HeLa, luciferase reporter, single concentration (AID 602417;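 active = at 20 µM dose, 40% or more inhibition averaged across four replicates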); conditions: HeLa PEG-Prom luciferase reporter, luminescence, overnight; at 20 µM; stronger effect = higher value
# [9] = HIF-2a reporter inhibitor retest, confirmation, luminescence, 786-0 RCC cells (AID 651580;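 active = mean inhibition across four replicates of at least 40 percent at the single tested concentration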); conditions: HIF-2a luciferase reporter luminescence, overnight, at 18.8 µM, stronger effect = higher value
# [10] = HIF-1a luciferase reporter signal reduction – MiaPaCa-2 cells, single concentration, counter-screen for HIF-2a inhibitor project, confirmation (AID 651589;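 active = mean inhibition of the reporter signal across four replicates at the single tested dose of 50% or more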); conditions: MiaPaCa-2 HIF-1a luciferase reporter, desferoxamine, overnight; at 18.8 µM; stronger effect = higher value
# PEG-3 [11] = target: PEG-3 (UniProt Q6IN02); assay: Peg3 promoter luciferase inhibitors, potency, dose response, cell-based, HeLa, CREF/GAPDH counter-screen panel (AID 624167); conditions: CREF/GAPDH counter-screens; HeLa PEG-Prom luciferase reporter, overnight, run 1, dose range 1, at 100 µM (top of the series) unless noted
# PEG-3 [12] = target: PEG-3 (UniProt Q6IN02); assay: as above; conditions: CREF/GAPDH counter-screens; HeLa PEG-Prom luciferase reporter, overnight, run 2, dose range 1, at 100 µM (top of the series) unless noted
# Rat fibroblasts (CREF) [13] = assay: as above; conditions: CREF/GAPDH counter-screens; run 1, dose range 1, at 100 µM (top of the series)
# Rat fibroblasts (CREF) [14] = assay: as above; conditions: CREF/GAPDH counter-screens; run 2, dose range 1, at 100 µM (top of the series)
# [15] = target: Carboxy-terminal domain RNA polymerase II polypeptide A small phosphatase 1 (Homo sapiens) (UniProt Q9GZU7); assay: Scp-1 binding by thermal shift, confirmation, orthogonal assay for Scp-1 inhibitor project, biophysical, differential scanning fluorimetry (AID 540329;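 active = substances whose mean melting-temperature shift, as a percentage of the reference inhibitor's shift, reaches about 5.3%, limit read from the data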;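 note: 0% = Tm of DMSO wells and 100% = Tm with sodium orthovanadate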); conditions: Recombinant SCP1, Sypro Orange thermal shift Tm; at 40 µM; stronger effect = higher value
# Chain of Carboxy-terminal domain RNA polymerase II polypeptide A small phosphatase 1 (Homo sapiens) (Q9GZU7 76-261 limits assumed): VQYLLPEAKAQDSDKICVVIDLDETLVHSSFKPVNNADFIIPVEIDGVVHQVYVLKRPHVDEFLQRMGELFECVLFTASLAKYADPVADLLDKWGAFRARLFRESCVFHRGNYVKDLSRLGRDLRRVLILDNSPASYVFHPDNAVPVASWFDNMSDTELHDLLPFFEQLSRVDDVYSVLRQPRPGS
# Chain of Caspase-3 (Homo sapiens) (P42574 28-227 limits assumed): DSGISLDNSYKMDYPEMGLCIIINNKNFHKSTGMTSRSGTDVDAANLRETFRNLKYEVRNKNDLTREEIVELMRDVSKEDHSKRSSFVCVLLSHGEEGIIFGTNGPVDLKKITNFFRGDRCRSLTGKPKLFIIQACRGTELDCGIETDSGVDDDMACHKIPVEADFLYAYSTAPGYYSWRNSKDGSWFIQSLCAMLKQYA
# Chain of Sentrin-specific protease 6 (Homo sapiens) (Q9GZR1 628-1112 limits assumed): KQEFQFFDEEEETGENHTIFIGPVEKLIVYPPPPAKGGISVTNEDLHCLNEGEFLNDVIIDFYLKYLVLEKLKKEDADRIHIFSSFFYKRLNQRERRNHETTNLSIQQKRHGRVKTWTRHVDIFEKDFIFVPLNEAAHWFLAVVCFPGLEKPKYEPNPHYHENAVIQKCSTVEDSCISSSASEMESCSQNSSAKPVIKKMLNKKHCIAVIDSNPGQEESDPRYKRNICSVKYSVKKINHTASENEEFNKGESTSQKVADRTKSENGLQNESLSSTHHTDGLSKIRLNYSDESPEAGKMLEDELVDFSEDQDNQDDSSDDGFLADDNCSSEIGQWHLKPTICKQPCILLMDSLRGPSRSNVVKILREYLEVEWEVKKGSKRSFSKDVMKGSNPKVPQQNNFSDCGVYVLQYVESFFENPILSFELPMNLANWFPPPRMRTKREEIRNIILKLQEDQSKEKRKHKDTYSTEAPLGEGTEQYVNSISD
# Chain of Sentrin-specific protease 8 (Homo sapiens) (Q96LD8 whole entry, looked up): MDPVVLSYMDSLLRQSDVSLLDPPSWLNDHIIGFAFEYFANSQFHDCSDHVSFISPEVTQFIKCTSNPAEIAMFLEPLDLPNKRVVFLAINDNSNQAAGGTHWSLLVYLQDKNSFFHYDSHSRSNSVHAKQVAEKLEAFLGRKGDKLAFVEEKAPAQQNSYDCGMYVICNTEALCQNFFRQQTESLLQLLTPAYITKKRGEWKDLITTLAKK
# Chain of Sentrin-specific protease 7 (Homo sapiens) (Q9BQF6 706-1050 limits assumed): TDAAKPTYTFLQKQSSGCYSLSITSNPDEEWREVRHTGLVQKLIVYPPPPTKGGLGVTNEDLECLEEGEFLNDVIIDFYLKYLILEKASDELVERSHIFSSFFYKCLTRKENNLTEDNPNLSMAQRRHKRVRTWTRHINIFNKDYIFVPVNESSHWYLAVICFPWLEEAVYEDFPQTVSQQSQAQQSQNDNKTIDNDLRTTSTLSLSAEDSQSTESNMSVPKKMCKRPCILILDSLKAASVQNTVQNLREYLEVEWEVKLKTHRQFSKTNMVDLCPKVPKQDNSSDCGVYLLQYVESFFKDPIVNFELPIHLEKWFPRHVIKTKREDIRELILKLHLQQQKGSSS
# Chain of PEG-3 (Q6IN02 whole entry, looked up): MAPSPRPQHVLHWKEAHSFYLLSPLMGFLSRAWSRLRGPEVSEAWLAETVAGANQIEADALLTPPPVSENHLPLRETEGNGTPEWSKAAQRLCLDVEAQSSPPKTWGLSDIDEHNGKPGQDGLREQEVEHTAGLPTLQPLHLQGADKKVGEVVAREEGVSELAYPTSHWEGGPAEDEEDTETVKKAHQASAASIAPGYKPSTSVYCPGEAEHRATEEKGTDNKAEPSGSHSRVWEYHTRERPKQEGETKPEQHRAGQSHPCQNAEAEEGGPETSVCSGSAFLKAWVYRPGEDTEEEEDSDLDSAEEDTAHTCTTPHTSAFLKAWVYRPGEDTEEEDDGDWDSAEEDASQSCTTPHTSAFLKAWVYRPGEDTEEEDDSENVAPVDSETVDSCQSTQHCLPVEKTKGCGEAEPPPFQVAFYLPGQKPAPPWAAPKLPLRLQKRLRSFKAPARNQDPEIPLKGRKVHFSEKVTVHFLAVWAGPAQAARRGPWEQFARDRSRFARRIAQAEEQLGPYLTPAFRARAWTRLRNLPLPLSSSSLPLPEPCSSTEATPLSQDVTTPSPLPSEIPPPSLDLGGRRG
smiles,measurement,setting,value
CCC(=O)Nc1ccc2nn(-c3ccc(F)cc3)nc2c1,inhibition,[1],-119% (inactive)
same,inhibition,[2],18.1% (inactive)
same,inhibition,[3],38.2% (inactive)
same,inhibition,[4],46.4% (inactive)
same,inhibition,Caspase-3 (Homo sapiens),32.5% (inactive)
same,inhibition,[5],3.4% (inactive)
Cc1ccc(OCc2nc3ccccc3n2C)cc1,inhibition,[1],-91.5% (inactive)
same,inhibition,[2],8.9% (inactive)
same,inhibition,[3],54.5% (active)
same,inhibition,[4],79% (active)
same,inhibition,Caspase-3 (Homo sapiens),68% (active)
same,inhibition,[5],18.5% (inactive)
O=[N+]([O-])c1ccc2oc(-c3cccc(O)c3)nc2c1,inhibition,[1],-113% (inactive)
same,inhibition,[2],90.4% (active)
same,inhibition,[3],90.4% (active)
same,inhibition,[4],99% (active)
same,inhibition,Caspase-3 (Homo sapiens),85.8% (active)
same,inhibition,[5],84.4% (active)
Clc1ccc2nc(CSc3ccccc3)cn2c1,inhibition,[1],-58.5% (inactive)
same,inhibition,[2],53.7% (active)
same,inhibition,[3],55.6% (active)
same,inhibition,[4],86.6% (active)
same,inhibition,Caspase-3 (Homo sapiens),68.9% (active)
same,inhibition,[5],70.8% (active)
CCOc1ccc(NC(=O)c2ccc(NC(=O)COC(=O)c3ccc(NC(=O)CC#N)cc3)cc2)cc1,inhibition,[1],-36.5% (inactive)
CSc1nc(N(C)NC(=O)c2cccc(C)c2)c2ccccc2n1,inhibition,[1],57.2% (active)
COc1ccc(-c2csc(Nc3ccccn3)n2)cc1,inhibition,[1],16.1% (inactive)
Cc1ccc2cc3cc(C(=O)N4CCCCCC4)oc3nc2c1,inhibition,[1],-90.9% (inactive)
same,inhibition,[2],41.9% (inactive)
same,inhibition,[3],47.9% (inactive)
same,inhibition,[4],79.7% (active)
same,inhibition,Caspase-3 (Homo sapiens),62.2% (active)
same,inhibition,[5],47.7% (inactive)
COc1ccc(Nc2cc(C)nc(-n3nc(C)cc3C)n2)cc1,inhibition,[1],64.7% (active)
same,activation,[6],2.6% (inactive)
Cn1nccc1C(=O)NC1CCCc2c1cnn2-c1ccccc1F (centres undefined),inhibition,[1],68.1% (active)
Cn1c(-c2ccc(C(F)(F)F)cc2)cc2onc(-c3ccccc3)c2c1=O,inhibition,[1],-121% (inactive)
CCCc1cc(C(=O)Nc2ccc(Cl)cn2)cs1,inhibition,[1],-104% (inactive)
same,inhibition,[2],73.5% (active)
same,inhibition,[3],79.2% (active)
same,inhibition,[4],92.2% (active)
same,inhibition,Caspase-3 (Homo sapiens),66.8% (active)
same,inhibition,[5],59.1% (active)
Cn1c(-c2ccc(C(=O)c3ccccc3)s2)nc2ccccc21,inhibition,[1],-108% (inactive)
same,inhibition,[2],0% (inactive)
same,inhibition,[3],11.3% (inactive)
same,inhibition,[4],17.8% (inactive)
same,inhibition,Caspase-3 (Homo sapiens),23% (inactive)
same,inhibition,[5],8.8% (inactive)
CCc1ccc2oc(-c3ccc(N)cc3)nc2c1,inhibition,[1],-126% (inactive)
same,inhibition,[2],94.5% (active)
same,inhibition,[3],94.8% (active)
same,inhibition,[4],100% (active)
same,inhibition,Caspase-3 (Homo sapiens),84.1% (active)
same,inhibition,[5],94.5% (active)
O=C(Nc1ccc(-c2nnc(-c3ccccc3)o2)cc1)C1CCCO1 (centres undefined),inhibition,[1],-47.8% (inactive)
same,inhibition,[2],28.8% (inactive)
same,inhibition,[3],21.4% (inactive)
same,inhibition,[4],38.3% (inactive)
same,inhibition,Caspase-3 (Homo sapiens),38.8% (inactive)
same,inhibition,[5],8.6% (inactive)
O=c1cc(-c2ccccc2)[nH]c2cc(F)ccc12,inhibition,[1],46% (inactive)
Oc1ccc(/C=N/Nc2ccc(C(F)(F)F)cn2)cc1O,inhibition,[1],-7.8% (inactive)
same,activation,[6],68.9% (active)
COc1ccc(-n2nnnc2-c2nc3ccccc3s2)cc1,inhibition,[1],-67.2% (inactive)
same,inhibition,[2],17.5% (inactive)
same,inhibition,[3],26.7% (inactive)
same,inhibition,[4],4.7% (inactive)
same,inhibition,Caspase-3 (Homo sapiens),35.5% (inactive)
same,inhibition,[5],1.6% (inactive)
O=C(c1cnn(-c2ccc(Cl)cc2)c1)c1ccccc1O,inhibition,[1],-109% (inactive)
same,inhibition,[2],11.7% (inactive)
same,inhibition,[3],95.3% (active)
same,inhibition,[4],78.6% (active)
same,inhibition,Caspase-3 (Homo sapiens),73.5% (active)
same,inhibition,[5],56.5% (active)
Cc1nc(NC(=O)c2ccc3c(c2)OCCO3)ccc1Br,inhibition,[1],-134% (inactive)
same,inhibition,[2],82.6% (active)
same,inhibition,[3],80.5% (active)
same,inhibition,[4],96.2% (active)
same,inhibition,Caspase-3 (Homo sapiens),74% (active)
same,inhibition,[5],64.5% (active)
Cc1c(C(=O)Nc2ccccn2)oc2ccc(Br)cc12,inhibition,[1],-77.2% (inactive)
same,inhibition,[2],14.3% (inactive)
same,inhibition,[3],18.5% (inactive)
same,inhibition,[4],27.6% (inactive)
same,inhibition,Caspase-3 (Homo sapiens),22.7% (inactive)
same,inhibition,[5],17.1% (inactive)
COc1ccc(Nc2ncnc3ccc(Br)cc23)c(OC)c1,inhibition,[1],88.2% (active)
same,inhibition,[7],24.3% (active)
same,inhibition,[8],87.9% (active)
same,inhibition,[9],91.3% (active)
same,inhibition,[10],102% (active)
same,inhibition,PEG-3 [11],88.3%
same,inhibition,PEG-3 [12],91.8%
same,inhibition,Rat fibroblasts (CREF) [13],44.4%
same,inhibition,Rat fibroblasts (CREF) [14],38.7%
N/C(=N\OC(=O)N1c2ccccc2Sc2ccccc21)c1ccc(Br)cc1,inhibition,[1],6.45% (inactive)
same,thermal shift relative to vanadate control,[15],-22.1% (inactive)
